Source: PubChem BioAssay
A selection: hits, their analogues and other compounds. The true share with any hit is near 10%.
BAZ2B inh – blocks human BAZ2B. Potency, µM (doses to about 114 µM), for the others: at the highest dose activity change, negative = inhibition, actives largely listed as inhibitors. AlphaScreen BAZ2B-H3K14Ac peptide displacement. 360,000 tested, 4.4% active. Q9UIF8. AID 504333; also: % is scaled to controls: 0 for no effect and ±100 for the full control effect; nearly all actives have a fitted effect of over 60% in size
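BAZ2B (50 nM) with biotin-H3(5-23)K14Ac peptide (50 nM) in PBS pH 7.4, 0.01% Tween-20, preformed 30 min, then compound 30 min at room temperature; top concentration 110uM. AlphaScreen streptavidin donor/nickel chelate acceptor beads (10 ug/mL final), 20 min dark, signal read.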
JMJD2A Tudor – blocks the human JMJD2A Tudor domain | O75164 | AlphaScreen JMJD2A-Tudor / H3K4me3 peptide binding | Potency, µM (highest dose often 114 µM), for inactives: at the highest dose activity change, negative = inhibition, actives largely listed as inhibitors | 390,000 tested, 4.4% active | AID 504339; also: % is scaled to controls: 0 for no effect and ±100 for the full control effect; nearly all actives have a fitted effect of over 50% in size
Target sequence (O75164 whole entry, looked up, the tested form may be a part): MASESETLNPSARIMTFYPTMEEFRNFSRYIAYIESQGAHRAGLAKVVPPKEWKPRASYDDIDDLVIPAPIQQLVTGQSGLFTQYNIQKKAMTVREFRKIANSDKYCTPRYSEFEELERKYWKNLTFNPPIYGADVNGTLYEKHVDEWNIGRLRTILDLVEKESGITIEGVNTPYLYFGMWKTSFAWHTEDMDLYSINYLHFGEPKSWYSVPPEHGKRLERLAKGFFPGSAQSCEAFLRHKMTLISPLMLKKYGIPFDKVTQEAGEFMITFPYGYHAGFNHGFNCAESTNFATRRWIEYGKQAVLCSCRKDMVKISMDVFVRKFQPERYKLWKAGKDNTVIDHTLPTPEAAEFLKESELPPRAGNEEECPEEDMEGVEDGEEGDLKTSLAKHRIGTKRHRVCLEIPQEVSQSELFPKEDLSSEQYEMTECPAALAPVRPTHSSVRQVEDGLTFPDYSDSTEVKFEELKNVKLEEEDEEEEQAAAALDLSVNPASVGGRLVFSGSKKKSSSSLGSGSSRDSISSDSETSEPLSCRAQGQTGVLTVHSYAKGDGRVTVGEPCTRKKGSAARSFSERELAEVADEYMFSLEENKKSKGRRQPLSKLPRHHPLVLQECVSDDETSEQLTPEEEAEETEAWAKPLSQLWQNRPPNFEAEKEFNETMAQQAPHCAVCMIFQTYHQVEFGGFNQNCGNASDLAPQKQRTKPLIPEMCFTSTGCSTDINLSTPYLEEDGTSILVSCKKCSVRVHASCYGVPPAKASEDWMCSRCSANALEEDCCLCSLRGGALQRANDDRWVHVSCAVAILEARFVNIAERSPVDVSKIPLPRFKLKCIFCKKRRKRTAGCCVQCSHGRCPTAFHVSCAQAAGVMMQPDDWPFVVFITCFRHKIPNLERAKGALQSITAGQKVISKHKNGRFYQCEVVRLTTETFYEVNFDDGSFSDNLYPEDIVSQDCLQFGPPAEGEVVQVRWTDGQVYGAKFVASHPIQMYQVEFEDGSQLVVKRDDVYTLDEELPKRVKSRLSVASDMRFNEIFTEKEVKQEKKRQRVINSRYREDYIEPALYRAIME
HP1b binding inh – blocks HP1-beta chromodomain binding to methylated histone tails. 390,000 tested, 0.56% active. AlphaScreen HP1-beta / biotin-H3K9me3 peptide binding. Potency, µM (titrated, usually from 114 µM), for inactives: at the highest dose activity change, negative = inhibition, hits mostly inhibitors. P83916; also: nearly all actives have a fitted effect of over 70% in size
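AlphaScreen: HP1-beta (50 nM) preformed 30 min with biotin-H3(1-18)K9me3 peptide (50 nM) in PBS pH 7.4, 0.01% Tween-20. Compound added for 30 min at RT, then streptavidin donor/nickel chelate acceptor beads (10 ug/mL) for 30 min.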
G9a block – blocks human histone lysine methyltransferase G9a. G9a H3K9 monomethylation, AlphaScreen, 2 h. Potency, µM (series often up to 102 µM), for the others: at the top dose activity, negative = inhibition, actives largely listed as inhibitors. 350,000 tested, 8.8% active. Q96KQ7; also: % is scaled to controls: 0 for no effect and ±100 for the full control effect; nearly all actives have a fitted effect of over 75% in size
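AlphaScreen detection with an anti-monomethyl H3K9 antibody quantified product after a 2 h room-temperature reaction containing 500 nM biotinylated H3K9 peptide, 20 µM SAM and 20 nM enzyme, which had been preincubated 15 min with compound.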
L3MBTL1 inh – blocks human L3MBTL1. 230,000 tested, 0.66% active. Potency, µM (top dose mostly 57.1 µM), inactives show at the top dose activity, negative = inhibition, actives largely listed as inhibitors. Q9Y468. AlphaScreen L3MBTL1–H3K9me1 peptide binding. AID 485360; also: % is scaled to controls: 0 for no effect and ±100 for the full control effect; nearly all actives have a fitted effect of over 60% in size
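First, the protein-peptide complex forms for 30 min at room temperature (L3MBTL1 50 nM, biotinylated H3K9me1 peptide 75 nM). Next, compounds are pin-transferred and incubated 30 min. Finally, AlphaScreen beads are added and read after 30 min.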
GLS inhibitor – inhibitors of human glutaminase (GLS); O94925; GLS enzymatic activity, qHTS titration; Potency, µM (titrated, usually from 45.5 µM), without a hit: top-dose activity change, negative = inhibition, hits mostly inhibitors; 410,000 tested, 0.21% active; also: % is scaled to controls: 0 for no effect and ±100 for the full control effect
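Compounds were pin-transferred onto hKGA, after which L-glutamine (1 mM solution) and a detection mix of glutamate oxidase, HRP and Amplex Red were added. Initial and 30 min RT fluorescence reads were collected.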
Numbers without * were called inactive; ? = inconclusive; · = no result shown; [ ] = another dose, or the depositor's remark. Calls follow the shape of the dose curve; as a rule, active = well fitted curve in the direction sought with a large enough effect; inconclusive = small, poorly fitted or top-dose-only effect, or another doubt; inactive = no such curve, though single readings can be large; an effect the other way counts as inactive or inconclusive. Potency is read from the fitted curve at half-maximal effect.

SMILES	BAZ2B inh	JMJD2A Tudor	HP1b binding inh	G9a block	L3MBTL1 inh	GLS inhibitor
COC(=O)C(CCSC)NC(=O)c1cc2c(n(-c3ccc(C)cc3)c1=O)CCCC2=O (stereo not given)	50.1µM*	-8.9%	26.8%[57 µM]	0.562µM*	?	-1.3%
COc1ccc(C(=O)COC(=O)[C@H](C)Nc2ccc(C(F)(F)F)cc2[N+](=O)[O-])c(OC)c1	50.1µM*	-32.3%	-23.6%	?	-21.5%	?
COc1cccc(-n2cc(C(=O)Nc3ccccc3C(N)=O)c3ccccc3c2=O)c1	-23.6%	-28.9%	-6.7%	-32.8%[59 µM]	·	-1.2%
CCN(CC)c1cc2c(cc1F)c(=O)c(S(=O)(=O)c1cccc(C)c1)cn2C	0.0%	1.0%	34.3%	2.2%[59 µM]	·	7.9%
COc1ccc(C)cc1NC(=O)NC(C)c1c(-n2cccc2)sc(C)c1C (stereo not given)	?	?	-9.5%	-27.0%[59 µM]	·	5.2%
Fc1cccc(F)c1/C=C/c1ccc2ccccc2n1	77.5%	82.4%	201.9%	?	48.5%	6.5%
CN1C2CCC1CC(NC(=O)n1c(=O)[nH]c3ccccc31)C2 (stereo not given)	·	·	·	·	·	-3.0%
COc1cc(C)cc(C(=O)C=Cc2ccccc2)c1O	·	56.2µM*	?	·	·	-11.6%
COc1ccc(C(=O)N2C(=S)NC(=O)/C2=C\c2ccc(C)cc2)cc1	50.1µM*	50.1µM*	-22.9%	-0.6%[59 µM]	-21.5%	2.8%
COC(=O)c1ccc2c(c1)N(CC(=O)Nc1cccc(C(F)(F)F)c1)C(=O)c1ccccc1S2	-2.9%	-14.7%	12.9%[57 µM]	9.5%[59 µM]	·	-11.7%
O=S(=O)(Nc1nc2ccccc2nc1Nc1ccccc1Br)c1ccccc1	2.3%	-6.9%	42.6%	1.6%[59 µM]	·	-5.3%
CCc1ccc(S(=O)(=O)N2CCN(Cc3ccco3)CC2)cc1	3.1%	-14.3%	5.4%	86.4%	·	-1.3%
COc1cc(Cl)c(C)cc1Nc1nc2ccccc2c2nnc(C)n12	16.2%	-3.8%	77.5%	6.8%[59 µM]	·	1.1%
Cc1cc(/C=C2/C(=N)N3C(c4ccccc4)=CSC3=NC2=O)c(C)n1-c1ccccc1	4.4%	-12.6%	34.6%	50.1µM*	-25.3%	-5.0%
CC(C)(C)c1nnc(N/N=C/c2ccccc2)n(N)c1=O	5.5%	-23.6%	21.1%	-3.1%[59 µM]	0.4%	-5.2%
Cc1nnc(NC(=O)C2CCCO2)s1 (stereo not given)	1.0%	-18.6%	-4.6%	8.91µM*	11.4%[11.4 µM]	-5.1%
COc1c(C(=O)NC(=S)Nc2nnn(C)n2)cc2ccccc2c1Br	-5.4%	-8.1%	-6.6%	·	·	5.8%
C=CCc1ccccc1OCC(O)CN1CCN(c2ccccc2OC)CC1 (stereo not given)	-31.8%	-23.3%	7.4%	-1.0%[59 µM]	-6.3%	41.8%
C/C(=N\NC(=O)Cc1cccn1C)c1ccc2ccccc2c1	?	?	-1.9%	70.8µM*	·	23.0%
CCN(CC)C(=O)c1ccc(Nc2nnc(-c3ccc(O)cc3)c3ccccc23)cc1	-12.2%	-20.3%	50.9%	·	-6.5%	10µM*
N#Cc1nc(-c2ccco2)oc1N1CCN(c2cccc(Cl)c2)CC1	25.1µM*	?	?	?	?	1.4%
CCN(CC)/[N+]([O-])=N/Oc1cc(O/N=[N+](\[O-])N(C)C)c([N+](=O)[O-])cc1[N+](=O)[O-]	·	?	-5.3%	·	·	·
CCOC(=O)CSc1nc2cc(OC)ccc2cc1C#N	-10.3%	-6.8%	49.6%	-32.7%[12.7 µM]	·	-7.6%
COc1ccc(S(=O)NC2CCCCC2)c(OC)c1C (stereo not given)	1.1%	?	56.2%	31.6µM*	3.1%	23.6%
O=C(Nc1nc2c(s1)CCc1ccccc1-2)c1cccs1	7.7%	-6.8%	51.1%	?	6.0%	15.1%
SMILES	BAZ2B inh	JMJD2A Tudor	HP1b binding inh	G9a block	L3MBTL1 inh	GLS inhibitor
Cc1ccccc1-c1cncnc1Nc1ccccc1	·	·	·	3.5%[0.501 µM]	·	·
N#C/C(=C/c1ccc(O)c(O)c1)C(=O)OC/C=C/c1ccccc1	·	·	·	1.58µM*	·	·
CCN1CCN(c2ncnc3c2nnn3Cc2ccccc2)CC1	-0.3%	-13.2%	17.0%	39.8µM*	4.5%	0.6%
COCCCNC1=C(Cl)C(=O)c2ccccc2C1=O	35.5µM*	?	?	39.8µM*	-16.0%	8.9%
Cc1ccc(C)c(N=Nc2nc3ccccc3n2C)c1	8.91µM*	25.1µM*	15.8µM*	29.8%[0.501 µM]	?	-0.7%
O=C(Nc1ccc2nc(-c3ccco3)[nH]c2c1)c1cccs1	?	-16.1%	16.7%	14.1µM*	-10.8%	0.6%
O=C(COC(=O)CNS(=O)(=O)/C=C/c1ccccc1)Nc1cccc2ccccc12	-21.9%	1.3%	25.8%	50.1µM*	-4.4%	15.5%
Cc1ccc(-n2nc(C(=O)N3CCCCC3)c(=O)n(C)c2=O)cc1	-2.3%	-18.8%	8.7%[57 µM]	7.9%[59 µM]	·	-8.9%
COc1ccc2oc(=O)cc(CN3CCN(C(=O)c4ccccc4F)CC3)c2c1	-2.0%	-17.6%	?	-4.4%[59 µM]	·	0.1%
O=c1cc(-c2cccc(-c3ccc(C(F)(F)F)cc3)c2)c2cc3c(cc2o1)OCO3	·	·	·	66.9%[59 µM]	·	·
COc1ccc(C2/C(=C(/O)c3ccc(C)cc3)C(=O)C(=O)N2c2ccccn2)cc1 (stereo not given)	-12.9%	-22.0%	2.8%	44.7µM*	·	-1.9%
COc1ccc(OC)c(-c2nnc3n(Cc4ccc(C)cc4)c(=O)c4ccccc4n23)c1	-5.6%	-4.3%	25.7%	-30.5%[59 µM]	·	16.0%
O=C(CN1CCN(S(=O)(=O)c2ccc(Cl)cc2)CC1)Nc1ccc(N2CCOCC2)cc1	-27.3%	-21.4%	16.4%	56.2µM*	-0.2%	23.6%
O=C(NC(=S)N1CCCCCC1)C1CC1	-0.4%	-24.3%	5.7%	28.2µM*	-2.5%	9.9%
CN(CC(=O)Nc1c(Cl)cccc1Cl)C(=O)CCc1nc2sc3c(c2c(=O)[nH]1)CCCC3	?	-33.8%	7.2%	21.5%[0.501 µM]	?	0.8%
Cc1ccc(C(=O)N2CCN(c3ccc(N4CCOCC4)nn3)CC2)cc1	8.8%	-18.2%	19.7%	24.4%[2.33 µM]	-2.1%	-1.7%
O=C(NCCCN1CCOCC1)c1ccc2c(=O)n(Cc3cccc(Br)c3)c(=S)[nH]c2c1	-24.4%	?	?	35.5µM*	·	4.7%
COc1ccc(/C(O)=C2/C(=O)C(=O)N(c3ccccn3)C2c2ccc(F)cc2)cc1 (stereo not given)	-31.0%	-16.3%	0.2%	-14.0%	·	9.8%
COCCOC(=O)c1c(C)oc2c1cc(NS(=O)(=O)c1ccc(Cl)c(C)c1)c1ccccc12	-11.7%	-17.0%	44.6%	-29.9%[59 µM]	·	0.0%
CCOc1ccccc1NC(=O)C(=O)NCC(c1cccnc1)N1CCN(c2ccccc2)CC1 (stereo not given)	3.5%	-18.4%	22.9%	6.5%[59 µM]	·	6.4%
Cc1cc(C)c(S(=O)(=O)NCc2csc(-c3ccccc3)n2)c(C)c1	25.9%	7.0%	49.7%	24.8%[59 µM]	·	-5.7%
